According to PMC9838217, “Structure of SALL4 zinc finger domain reveals link between AT-rich DNA binding and Okihiro syndrome”:
Residue numbers refer to the chain shown, from its start.

What follows are sequences tested against T1, SALL4 ZFC4 WT (HT-SELEX) (Mus musculus, UniProt Q8BX22 870-940) (assay: HT-SELEX; high values mean tight binding). Conditions: protein: recombinant; vector His6-GST; dsDNA, one strand shown.
T1 sequence: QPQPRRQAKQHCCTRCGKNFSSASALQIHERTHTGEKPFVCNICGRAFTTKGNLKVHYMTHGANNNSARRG
Summary of the method: (§1)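 Library DNA (1.5 µg in cycle one, 200 ng in later cycles) was incubated with 1 µg of purified recombinant mouse SALL4 zinc finger cluster 4, residues 870–940, in 100 µl buffer (10 mM Tris–HCl pH 7.5, 50 mM NaCl, poly(dI-dC), DTT) at room temperature for 10 min. Up to 6 rounds of Ni2+ bead capture, washing, PCR amplification and reselection were run in triplicate. Reads from MiSeq sequencing were scanned for 6-mers. For each canonical k-mer, binding signal is its read fraction as fold change versus the original random library.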

Compared with CTAGAG, AAGACT is higher in binding signal: 0.862 ± 0.0503 fold-change vs cycle 0 for the first, 1.29 ± 0.0445 fold-change vs cycle 0 for the second.

Compared with AGCGAA, ACCAGC is lower in binding signal: 0.492 ± 0.0304 fold-change vs cycle 0 for the first, 0.312 ± 0.0135 fold-change vs cycle 0 for the second.

Going from CATTAG to ACTACC, the binding signal falls from 1.317 ± 0.00537 fold-change vs cycle 0 to 0.799 ± 0.0371 fold-change vs cycle 0.

Compared with GCCAAA, CACAGG is higher in binding signal: 0.353 ± 0.00667 fold-change vs cycle 0 for the first, 0.432 ± 0.00836 fold-change vs cycle 0 for the second.

Compared with CGGAAA, AGTGAG is higher in binding signal: 0.548 ± 0.0301 fold-change vs cycle 0 for the first, 0.933 ± 0.017 fold-change vs cycle 0 for the second.

First: GGTCAC
Second: CTGTAC
The binding signal of the first is lower: 0.432 ± 0.0454 fold-change vs cycle 0 for the first, 0.751 ± 0.0338 fold-change vs cycle 0 for the second.

ACCCAT and CTAGGA are within error of each other in binding signal: 0.847 ± 0.0456 fold-change vs cycle 0 for the first, 0.873 ± 0.029 fold-change vs cycle 0 for the second.

Going from AAAGGC to GTATAC, the binding signal rises from 0.475 ± 0.0422 fold-change vs cycle 0 to 1.25 ± 0.0389 fold-change vs cycle 0.

Going from AGAACA to ACTCTA, the binding signal rises from 1.26 ± 0.0155 fold-change vs cycle 0 to 1.37 ± 0.0421 fold-change vs cycle 0.

Compared with GGATAA, GAACCA is lower in binding signal: 1.38 ± 0.0543 fold-change vs cycle 0 for the first, 0.766 ± 0.0201 fold-change vs cycle 0 for the second.

Going from CGTCTC to ACAGAT, the binding signal rises from 0.379 ± 0.0073 fold-change vs cycle 0 to 1.32 ± 0.0342 fold-change vs cycle 0.

Compared with ATAGAA, TCTTCA is lower in binding signal: 2.33 ± 0.17 fold-change vs cycle 0 for the first, 1.42 ± 0.033 fold-change vs cycle 0 for the second.

Going from AGGGGG to TGTAAA, the binding signal rises from 0.323 ± 0.0254 fold-change vs cycle 0 to 1.93 ± 0.102 fold-change vs cycle 0.

Compared with AAATCC, AGAGGG is lower in binding signal: 1.19 ± 0.0372 fold-change vs cycle 0 for the first, 0.489 ± 0.0115 fold-change vs cycle 0 for the second.

First: CTAGCA
Second: AGTATG
The binding signal of the first is lower: 0.695 ± 0.0294 fold-change vs cycle 0 for the first, 1.43 ± 0.0699 fold-change vs cycle 0 for the second.

First: GCACTA
Second: TAGAAA
The binding signal of the first is lower: 0.57 ± 0.0256 fold-change vs cycle 0 for the first, 2.03 ± 0.103 fold-change vs cycle 0 for the second.

Compared with TAGCCA, CCCTCC is lower in binding signal: 0.536 ± 0.0328 fold-change vs cycle 0 for the first, 0.318 ± 0.0193 fold-change vs cycle 0 for the second.

First: GTTTAA
Second: AAGTTG
The binding signal of the first is higher: 1.69 ± 0.0773 fold-change vs cycle 0 for the first, 1.18 ± 0.062 fold-change vs cycle 0 for the second.

Compared with TGACCA, CCTTGC is lower in binding signal: 0.72 ± 0.0319 fold-change vs cycle 0 for the first, 0.381 ± 0.0117 fold-change vs cycle 0 for the second.

Going from AACCCC to GTACGA, the binding signal rises from 0.459 ± 0.0283 fold-change vs cycle 0 to 0.706 ± 0.0277 fold-change vs cycle 0.

These sequences were tested against T2, SALL4 ZFC4 R900W (HT-SELEX) (Mus musculus, UniProt Q8BX22 870-940, R900W) (assay: HT-SELEX; high values mean tight binding). Conditions: protein: recombinant; vector His6-GST; dsDNA, one strand shown.
T2 sequence: T1 sequence with R31W
Summary of the method: as §1

Compared with CTAGAG, AAGACT is higher in binding signal: 1 ± 0.0918 fold-change vs cycle 0 for the first, 1.49 ± 0.0431 fold-change vs cycle 0 for the second.

Compared with AGCGAA, ACCAGC is lower in binding signal: 0.566 ± 0.0332 fold-change vs cycle 0 for the first, 0.369 ± 0.00921 fold-change vs cycle 0 for the second.

First: CATTAG
Second: ACTACC
The binding signal of the first is higher: 1.45 ± 0.0172 fold-change vs cycle 0 for the first, 0.948 ± 0.0381 fold-change vs cycle 0 for the second.

First: GCCAAA
Second: CACAGG
The binding signal of the first is lower: 0.404 ± 0.0166 fold-change vs cycle 0 for the first, 0.527 ± 0.0297 fold-change vs cycle 0 for the second.

Going from CGGAAA to AGTGAG, the binding signal rises from 0.591 ± 0.00691 fold-change vs cycle 0 to 1.03 ± 0.0394 fold-change vs cycle 0.

First: GGTCAC
Second: CTGTAC
The binding signal of the first is lower: 0.512 ± 0.0261 fold-change vs cycle 0 for the first, 0.874 ± 0.0496 fold-change vs cycle 0 for the second.

ACCCAT and CTAGGA are within error of each other in binding signal: 0.916 ± 0.0414 fold-change vs cycle 0 for the first, 0.993 ± 0.0392 fold-change vs cycle 0 for the second.

Compared with AAAGGC, GTATAC is higher in binding signal: 0.571 ± 0.0175 fold-change vs cycle 0 for the first, 1.39 ± 0.0328 fold-change vs cycle 0 for the second.

AGAACA and ACTCTA are within error of each other in binding signal: 1.39 ± 0.0297 fold-change vs cycle 0 for the first, 1.48 ± 0.0703 fold-change vs cycle 0 for the second.

Going from GGATAA to GAACCA, the binding signal falls from 1.52 ± 0.0741 fold-change vs cycle 0 to 0.871 ± 0.0494 fold-change vs cycle 0.

First: CGTCTC
Second: ACAGAT
The binding signal of the first is lower: 0.467 ± 0.0242 fold-change vs cycle 0 for the first, 1.4 ± 0.028 fold-change vs cycle 0 for the second.

Compared with ATAGAA, TCTTCA is lower in binding signal: 2.13 ± 0.133 fold-change vs cycle 0 for the first, 1.6 ± 0.094 fold-change vs cycle 0 for the second.

Going from AGGGGG to TGTAAA, the binding signal rises from 0.375 ± 0.0258 fold-change vs cycle 0 to 1.92 ± 0.0908 fold-change vs cycle 0.

Compared with AAATCC, AGAGGG is lower in binding signal: 1.27 ± 0.0238 fold-change vs cycle 0 for the first, 0.556 ± 0.0501 fold-change vs cycle 0 for the second.

Compared with CTAGCA, AGTATG is higher in binding signal: 0.782 ± 0.0282 fold-change vs cycle 0 for the first, 1.49 ± 0.072 fold-change vs cycle 0 for the second.

First: GCACTA
Second: TAGAAA
The binding signal of the first is lower: 0.649 ± 0.0265 fold-change vs cycle 0 for the first, 1.91 ± 0.061 fold-change vs cycle 0 for the second.

Going from TAGCCA to CCCTCC, the binding signal falls from 0.614 ± 0.0132 fold-change vs cycle 0 to 0.362 ± 0.0224 fold-change vs cycle 0.

Going from GTTTAA to AAGTTG, the binding signal falls from 1.79 ± 0.0911 fold-change vs cycle 0 to 1.32 ± 0.0296 fold-change vs cycle 0.

Compared with TGACCA, CCTTGC is lower in binding signal: 0.823 ± 0.0121 fold-change vs cycle 0 for the first, 0.45 ± 0.00496 fold-change vs cycle 0 for the second.

First: AACCCC
Second: GTACGA
The binding signal of the first is lower: 0.547 ± 0.00959 fold-change vs cycle 0 for the first, 0.794 ± 0.0311 fold-change vs cycle 0 for the second.

The sequences below were run against T3, SALL4 ZFC4 G921D (HT-SELEX) (Mus musculus, UniProt Q8BX22 870-940, G921D) (assay: HT-SELEX; high values mean tight binding). Conditions: protein: recombinant; vector His6-GST; dsDNA, one strand shown.
T3 sequence: T1 sequence with G52D
Summary of the method: as §1

First: CTAGAG
Second: AAGACT
The binding signal of the first is lower: 1.03 ± 0.068 fold-change vs cycle 0 for the first, 1.4 ± 0.0897 fold-change vs cycle 0 for the second.

Going from AGCGAA to ACCAGC, the binding signal falls from 0.686 ± 0.0519 fold-change vs cycle 0 to 0.497 ± 0.0437 fold-change vs cycle 0.

Going from CATTAG to ACTACC, the binding signal falls from 1.39 ± 0.0502 fold-change vs cycle 0 to 0.968 ± 0.0334 fold-change vs cycle 0.

GCCAAA and CACAGG are within error of each other in binding signal: 0.545 ± 0.0739 fold-change vs cycle 0 for the first, 0.624 ± 0.0533 fold-change vs cycle 0 for the second.

Going from CGGAAA to AGTGAG, the binding signal rises from 0.694 ± 0.0765 fold-change vs cycle 0 to 1.05 ± 0.0473 fold-change vs cycle 0.

First: GGTCAC
Second: CTGTAC
The binding signal of the first is lower: 0.662 ± 0.0597 fold-change vs cycle 0 for the first, 0.911 ± 0.0674 fold-change vs cycle 0 for the second.

ACCCAT and CTAGGA are within error of each other in binding signal: 0.954 ± 0.0193 fold-change vs cycle 0 for the first, 0.975 ± 0.0202 fold-change vs cycle 0 for the second.

First: AAAGGC
Second: GTATAC
The binding signal of the first is lower: 0.688 ± 0.0599 fold-change vs cycle 0 for the first, 1.34 ± 0.0932 fold-change vs cycle 0 for the second.

AGAACA and ACTCTA are within error of each other in binding signal: 1.34 ± 0.0563 fold-change vs cycle 0 for the first, 1.43 ± 0.113 fold-change vs cycle 0 for the second.

Compared with GGATAA, GAACCA is lower in binding signal: 1.34 ± 0.114 fold-change vs cycle 0 for the first, 0.937 ± 0.0521 fold-change vs cycle 0 for the second.

Compared with CGTCTC, ACAGAT is higher in binding signal: 0.574 ± 0.0434 fold-change vs cycle 0 for the first, 1.37 ± 0.0364 fold-change vs cycle 0 for the second.

ATAGAA and TCTTCA are within error of each other in binding signal: 1.83 ± 0.226 fold-change vs cycle 0 for the first, 1.48 ± 0.131 fold-change vs cycle 0 for the second.

Compared with AGGGGG, TGTAAA is higher in binding signal: 0.443 ± 0.0497 fold-change vs cycle 0 for the first, 1.7 ± 0.134 fold-change vs cycle 0 for the second.

Compared with AAATCC, AGAGGG is lower in binding signal: 1.24 ± 0.0539 fold-change vs cycle 0 for the first, 0.655 ± 0.0298 fold-change vs cycle 0 for the second.

Going from CTAGCA to AGTATG, the binding signal rises from 0.86 ± 0.0269 fold-change vs cycle 0 to 1.38 ± 0.0928 fold-change vs cycle 0.

Compared with GCACTA, TAGAAA is higher in binding signal: 0.725 ± 0.019 fold-change vs cycle 0 for the first, 1.69 ± 0.141 fold-change vs cycle 0 for the second.

Going from TAGCCA to CCCTCC, the binding signal falls from 0.733 ± 0.0537 fold-change vs cycle 0 to 0.457 ± 0.0716 fold-change vs cycle 0.

First: GTTTAA
Second: AAGTTG
The binding signal of the first is higher: 1.63 ± 0.153 fold-change vs cycle 0 for the first, 1.29 ± 0.0737 fold-change vs cycle 0 for the second.

Going from TGACCA to CCTTGC, the binding signal falls from 0.899 ± 0.0281 fold-change vs cycle 0 to 0.554 ± 0.0487 fold-change vs cycle 0.

First: AACCCC
Second: GTACGA
The binding signal of the first is lower: 0.617 ± 0.0497 fold-change vs cycle 0 for the first, 0.843 ± 0.0399 fold-change vs cycle 0 for the second.
